This is one part of the list. Activity calls are given as the source filed them. Unless noted, no stated cut-off is given here; in the data, active means inhibition above about 25%; inactive means the rest.
How the values were obtained:
[1] = target: Nuclear receptor coactivator 3 (Homo sapiens) (UniProt Q9Y6Q9); assay: SRC3 coactivator transcriptional activity inhibitors, confirmation, cell-based, luminescence, quadruplicate (AID 588792;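 active means mean inhibition over 43.08%, the solvent-only control mean plus 3 SD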;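 further: 0% = DMSO treated cells and 100% = gossypol at 36 µM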); settings: HEK293 GAL4-SRC3 luciferase reporter, at 3.6 µM, hits give high values
[2] = system: transactivating tegument protein VP16 (Human herpesvirus 1), Gal4-VP16 luciferase reporter; assay: VP16 transactivation inhibitors, counter-screen for SRC3 inhibitor project, cell-based, luminescence, high throughput (AID 588794; in the data active means inhibition above about 30%); settings: mammalian cells, VP16-driven luciferase reporter luminescence; at 3.6 µM; hits give high values
[3] = target: Nuclear receptor coactivator 1 (Homo sapiens) (UniProt Q15788); assay: SRC1 coactivator transcriptional activity inhibitors, confirmation, cell-based, luminescence, quadruplicate (AID 588820;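 active means mean inhibition above 46.68%, the untreated control wells mean plus 3 SD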;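 further: 0% = DMSO wells and 100% = gossypol 36 µM treated wells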); settings: HEK293 GAL4-SRC1 luciferase reporter, at 3.6 µM, hits give high values
[4] = VP16 transactivation inhibitors, counter-screen for SRC1 inhibitor project, cell-based, luminescence, high throughput (AID 588824); settings: cell-based VP16 transactivation luciferase luminescence; at 3.6 µM; hits give high values
[5] = StAR promoter reporter inhibitors, counter-screen for LRH-1 inverse agonist project, cell-based, luminescence, high throughput (AID 651611; in the data active means inhibition above about 28%); settings: StAR promoter luciferase reporter counterscreen, at 3.6 µM, hits give high values
[6] = target: Nuclear receptor subfamily 5 group A member 2 (Homo sapiens) (UniProt O00482); assay: LRH-1 (NR5A2) inverse agonists, retest, confirmation, cell-based, luminescence (AID 651613; in the data active means inhibition above about 42%;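 further: HEK293T cells co-transfected with LRH-1 and StAR promoter luciferase reporter; 0% = vehicle wells and 100% = parental cells lacking receptor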); settings: cell-based LRH-1 luciferase reporter, inverse agonism; at 3.6 µM; hits give high values
[7] = target: Steroidogenic factor 1 (Homo sapiens) (UniProt Q13285); assay: SF1 (NR5A1) inverse agonists, counter-screen for LRH-1 inverse agonist project, cell-based, luminescence, high throughput (AID 651614; in the data active means inhibition above about 44%;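 further: cells cotransfected with StAR promoter reporter and SF1 expression vector; 0% = vehicle on cells with receptor and 100% = vehicle on cells lacking receptor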); settings: cell-based SF1 luciferase reporter, at 3.6 µM, hits give high values
[8] = VP16 transactivation reporter inhibitors, counter-screen for LRH-1 inverse agonist project, cell-based, luminescence, high throughput (AID 651615; in the data active means inhibition above about 33%); settings: Gal4-VP16 luciferase reporter cells, at 3.6 µM, hits give high values
[9] = target: Photoreceptor-specific nuclear receptor (Homo sapiens) (UniProt Q9Y5X4); assay: NR2E3 agonist confirmation in cells, cell-based, luminescence, CHO-S two-hybrid (AID 624378;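 active means average inhibition above a cutoff equal to the mean inhibition of all tested compounds plus one SD, cut at about 70% in these data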;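 further: 0% = DMSO in NR2E3 cells and 100% = DMSO in cells lacking NR2E3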); settings: CHO-S mammalian two-hybrid NR2E3-NCOR, luciferase luminescence; at 3.98 µM; hits give high values
[10] = GAL4-VP16 reporter modulators, confirmation, counter-screen for NR2E3 agonist project, cell-based, luminescence, CHO-S, high throughput (AID 624379;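 active means mean inhibition above a cutoff equal to the average over all tested compounds plus one standard deviation, cut at about 70% in these data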;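 further: 0% = DMSO with VP16-transfected cells and 100% = DMSO with cells lacking VP16; higher means less reporter light so more repression of VP16 activity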); settings: CHO-S GAL4-VP16 luciferase reporter, at 3.98 µM, hits give high values
[11] = system: transactivating tegument protein VP16 (Human herpesvirus 1); assay: VP16 transactivation reporter inhibitors, counter-screen for SRC2 inhibitor project, cell-based, luminescence, single concentration (AID 652007; in the data active means inhibition above about 36%); settings: cell-based VP16 transactivation luciferase reporter, at 8.9 µM, hits give high values
[12] = target: Nuclear receptor coactivator 2 (Homo sapiens) (UniProt Q15596); assay: SRC2 coactivator transcriptional activity inhibitors, confirmation, cell-based, luminescence, HEK293, triplicate (AID 652008;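 active means mean inhibition above 46.5%, the solvent-only control mean plus 3 SD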;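 further: 0% = DMSO-treated cells and 100% = Gossypol at 36 µM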); settings: HEK293 GAL4-SRC2 luciferase reporter, at 8.9 µM, hits give high values
[13] = Gal4-VP16 luciferase reporter inhibitors, counter-screen for COUP-TFII antagonist project, cell-based, luminescence, HEK293 (AID 687007; in the data active means inhibition above about 13%); settings: at 8.5 µM, hits give high values
[14] = target: COUP transcription factor 2 (Homo sapiens) (UniProt P24468); assay: NR2F2 transcriptional activity inhibitors, confirmation, cell-based, luciferase reporter, HEK293, triplicate (AID 687008;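 active means mean inhibition over three repeats above a set limit taken from the earlier primary screen, cut at about 38% in these data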;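 further: 100% = cells given the luciferase reporter alone without the COUP-TF2 vector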); settings: HEK293 NGFI-A luciferase reporter, luminescence; at 8.5 µM; hits give high values

Measured: inhibition

Chain of Nuclear receptor coactivator 1 (Homo sapiens) (Q15788 whole entry, looked up, the tested form may be a part): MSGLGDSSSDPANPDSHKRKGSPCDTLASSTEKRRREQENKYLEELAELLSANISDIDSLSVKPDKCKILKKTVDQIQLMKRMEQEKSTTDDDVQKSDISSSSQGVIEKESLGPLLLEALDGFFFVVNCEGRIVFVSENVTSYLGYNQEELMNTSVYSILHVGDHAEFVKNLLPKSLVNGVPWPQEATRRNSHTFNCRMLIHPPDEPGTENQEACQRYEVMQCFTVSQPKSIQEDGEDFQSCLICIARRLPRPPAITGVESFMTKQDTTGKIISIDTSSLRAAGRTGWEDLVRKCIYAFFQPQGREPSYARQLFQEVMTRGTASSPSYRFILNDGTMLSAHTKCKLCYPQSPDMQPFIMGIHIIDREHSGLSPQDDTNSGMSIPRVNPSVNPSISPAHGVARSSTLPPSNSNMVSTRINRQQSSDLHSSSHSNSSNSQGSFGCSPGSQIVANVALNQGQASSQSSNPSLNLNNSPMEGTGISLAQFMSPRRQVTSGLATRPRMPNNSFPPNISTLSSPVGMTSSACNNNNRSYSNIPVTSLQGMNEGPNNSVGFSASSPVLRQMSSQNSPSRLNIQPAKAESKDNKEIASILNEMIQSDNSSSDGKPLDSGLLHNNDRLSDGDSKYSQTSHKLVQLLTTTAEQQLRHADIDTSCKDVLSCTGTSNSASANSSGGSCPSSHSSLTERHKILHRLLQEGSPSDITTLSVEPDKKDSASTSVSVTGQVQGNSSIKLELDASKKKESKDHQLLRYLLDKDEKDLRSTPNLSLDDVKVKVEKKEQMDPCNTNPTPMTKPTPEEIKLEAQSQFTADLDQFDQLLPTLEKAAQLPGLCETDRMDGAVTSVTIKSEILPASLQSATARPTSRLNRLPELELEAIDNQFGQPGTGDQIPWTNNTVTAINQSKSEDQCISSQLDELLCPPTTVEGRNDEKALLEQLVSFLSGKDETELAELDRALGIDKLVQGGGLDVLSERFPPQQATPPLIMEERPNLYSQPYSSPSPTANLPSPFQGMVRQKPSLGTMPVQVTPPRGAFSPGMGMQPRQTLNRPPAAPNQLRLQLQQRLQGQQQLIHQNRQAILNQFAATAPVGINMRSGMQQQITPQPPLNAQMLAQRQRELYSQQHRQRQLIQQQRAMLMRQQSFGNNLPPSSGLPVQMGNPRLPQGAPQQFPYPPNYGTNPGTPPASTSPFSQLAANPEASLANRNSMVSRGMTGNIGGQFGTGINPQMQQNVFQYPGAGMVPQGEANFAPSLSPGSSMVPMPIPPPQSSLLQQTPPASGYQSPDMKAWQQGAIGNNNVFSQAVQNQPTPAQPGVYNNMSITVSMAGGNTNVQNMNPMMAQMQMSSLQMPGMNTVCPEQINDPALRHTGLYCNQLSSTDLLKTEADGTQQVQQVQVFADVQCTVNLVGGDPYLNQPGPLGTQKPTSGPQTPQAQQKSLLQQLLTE
Chain of Nuclear receptor subfamily 5 group A member 2 (Homo sapiens) (O00482 whole entry, looked up): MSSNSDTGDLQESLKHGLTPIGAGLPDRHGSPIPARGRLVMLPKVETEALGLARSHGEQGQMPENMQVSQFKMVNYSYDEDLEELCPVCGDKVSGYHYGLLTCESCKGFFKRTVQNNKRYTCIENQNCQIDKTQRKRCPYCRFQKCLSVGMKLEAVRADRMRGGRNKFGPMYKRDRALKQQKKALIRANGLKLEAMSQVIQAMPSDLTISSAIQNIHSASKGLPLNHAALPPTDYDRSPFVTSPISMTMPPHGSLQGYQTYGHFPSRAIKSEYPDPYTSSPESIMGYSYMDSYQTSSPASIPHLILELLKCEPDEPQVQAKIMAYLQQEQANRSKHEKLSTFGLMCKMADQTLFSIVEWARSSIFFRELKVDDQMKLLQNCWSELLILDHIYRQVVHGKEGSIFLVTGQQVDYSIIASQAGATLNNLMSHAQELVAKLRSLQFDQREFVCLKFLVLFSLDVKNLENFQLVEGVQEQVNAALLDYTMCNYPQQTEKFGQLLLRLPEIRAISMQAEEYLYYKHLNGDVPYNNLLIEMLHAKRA
Chain of Nuclear receptor coactivator 3 (Homo sapiens) (Q9Y6Q9 whole entry, looked up, the tested form may be a part): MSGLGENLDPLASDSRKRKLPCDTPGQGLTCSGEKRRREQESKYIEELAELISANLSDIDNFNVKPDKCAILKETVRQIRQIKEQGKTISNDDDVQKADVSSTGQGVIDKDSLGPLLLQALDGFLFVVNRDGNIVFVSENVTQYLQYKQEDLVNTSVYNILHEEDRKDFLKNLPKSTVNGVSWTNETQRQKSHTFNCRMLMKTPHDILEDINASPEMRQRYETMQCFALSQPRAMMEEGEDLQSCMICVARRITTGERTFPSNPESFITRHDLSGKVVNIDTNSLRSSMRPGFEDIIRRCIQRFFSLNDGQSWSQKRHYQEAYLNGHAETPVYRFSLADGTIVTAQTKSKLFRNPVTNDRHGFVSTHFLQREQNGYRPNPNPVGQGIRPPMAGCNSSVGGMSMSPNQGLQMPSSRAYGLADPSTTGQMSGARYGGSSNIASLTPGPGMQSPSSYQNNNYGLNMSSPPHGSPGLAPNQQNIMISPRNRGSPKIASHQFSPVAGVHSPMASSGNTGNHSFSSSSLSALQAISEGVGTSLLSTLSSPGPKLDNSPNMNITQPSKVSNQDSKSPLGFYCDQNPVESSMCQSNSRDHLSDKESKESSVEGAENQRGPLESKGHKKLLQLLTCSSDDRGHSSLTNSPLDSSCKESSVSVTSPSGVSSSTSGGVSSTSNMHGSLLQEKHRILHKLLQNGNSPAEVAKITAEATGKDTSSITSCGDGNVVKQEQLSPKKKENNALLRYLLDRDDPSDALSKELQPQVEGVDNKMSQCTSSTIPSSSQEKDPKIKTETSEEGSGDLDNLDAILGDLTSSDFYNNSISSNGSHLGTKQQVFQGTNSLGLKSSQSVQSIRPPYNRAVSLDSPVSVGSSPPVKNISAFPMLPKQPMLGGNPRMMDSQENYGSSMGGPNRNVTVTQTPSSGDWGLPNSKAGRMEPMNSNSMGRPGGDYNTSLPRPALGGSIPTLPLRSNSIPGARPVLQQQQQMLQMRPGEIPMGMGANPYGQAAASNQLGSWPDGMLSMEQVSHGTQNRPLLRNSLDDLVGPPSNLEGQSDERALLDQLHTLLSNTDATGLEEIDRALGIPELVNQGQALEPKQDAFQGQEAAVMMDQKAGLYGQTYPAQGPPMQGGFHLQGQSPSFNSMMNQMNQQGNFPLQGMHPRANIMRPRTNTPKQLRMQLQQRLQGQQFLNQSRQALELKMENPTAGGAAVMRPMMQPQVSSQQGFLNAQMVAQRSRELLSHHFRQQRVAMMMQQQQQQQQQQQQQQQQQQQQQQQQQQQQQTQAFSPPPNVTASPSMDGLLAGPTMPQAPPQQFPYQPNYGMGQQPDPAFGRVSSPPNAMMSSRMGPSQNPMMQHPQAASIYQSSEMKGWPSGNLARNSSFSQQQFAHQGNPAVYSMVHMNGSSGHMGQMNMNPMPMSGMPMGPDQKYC
Chain of Steroidogenic factor 1 (Homo sapiens) (Q13285 whole entry, looked up, the tested form may be a part): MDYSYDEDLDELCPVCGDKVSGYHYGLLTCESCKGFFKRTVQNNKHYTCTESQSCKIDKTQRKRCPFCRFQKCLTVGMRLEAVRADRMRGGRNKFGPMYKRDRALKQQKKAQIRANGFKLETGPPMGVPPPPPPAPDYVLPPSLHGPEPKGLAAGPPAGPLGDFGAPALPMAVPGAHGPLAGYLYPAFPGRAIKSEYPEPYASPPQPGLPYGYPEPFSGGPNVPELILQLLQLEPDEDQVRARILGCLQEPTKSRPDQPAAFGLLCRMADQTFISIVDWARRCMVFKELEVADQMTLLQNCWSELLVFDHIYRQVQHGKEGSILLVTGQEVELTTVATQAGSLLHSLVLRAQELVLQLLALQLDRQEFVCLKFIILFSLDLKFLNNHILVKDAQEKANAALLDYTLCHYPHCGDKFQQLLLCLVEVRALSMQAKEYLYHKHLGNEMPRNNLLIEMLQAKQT
Chain of Photoreceptor-specific nuclear receptor (Homo sapiens) (Q9Y5X4 whole entry, looked up, the tested form may be a part): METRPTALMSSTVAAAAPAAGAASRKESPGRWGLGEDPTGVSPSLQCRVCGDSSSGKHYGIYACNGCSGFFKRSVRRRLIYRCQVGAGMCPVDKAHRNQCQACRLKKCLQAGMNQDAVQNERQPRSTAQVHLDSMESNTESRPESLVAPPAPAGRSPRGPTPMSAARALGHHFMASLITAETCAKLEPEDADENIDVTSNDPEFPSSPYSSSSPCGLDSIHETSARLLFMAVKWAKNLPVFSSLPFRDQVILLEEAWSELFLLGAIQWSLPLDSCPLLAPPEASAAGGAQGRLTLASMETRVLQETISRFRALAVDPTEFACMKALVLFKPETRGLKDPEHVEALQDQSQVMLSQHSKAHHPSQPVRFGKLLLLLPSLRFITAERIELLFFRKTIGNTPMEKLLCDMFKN
Chain of COUP transcription factor 2 (Homo sapiens) (P24468 whole entry, looked up): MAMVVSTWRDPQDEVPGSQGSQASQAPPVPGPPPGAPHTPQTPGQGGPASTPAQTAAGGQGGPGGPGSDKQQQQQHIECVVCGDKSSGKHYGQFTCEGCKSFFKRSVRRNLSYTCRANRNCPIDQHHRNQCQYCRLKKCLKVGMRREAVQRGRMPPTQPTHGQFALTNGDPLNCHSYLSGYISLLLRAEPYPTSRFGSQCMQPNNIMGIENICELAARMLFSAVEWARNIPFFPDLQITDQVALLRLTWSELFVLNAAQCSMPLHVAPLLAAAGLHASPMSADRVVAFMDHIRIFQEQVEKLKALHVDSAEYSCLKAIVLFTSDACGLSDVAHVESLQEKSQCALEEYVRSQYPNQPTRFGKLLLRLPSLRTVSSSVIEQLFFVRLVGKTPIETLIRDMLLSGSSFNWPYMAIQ

Cc1ccc(-c2cc(-c3ccc(C)cc3)[n+](-c3ccccc3)c(-c3ccc(C)cc3)c2)cc1
active: [1] 79.8% | [2] 82.6% | [3] 48.3% | [4] 80.6% | [5] 84.5% | [6] 111% | [7] 94.8% | [8] 95%

O=c1[nH]c2ccccc2n1C1CCN(C(c2ccccc2OC(F)(F)F)c2nnnn2Cc2ccccc2)CC1 (centres undefined)
inactive: [1] -2.46% | [2] 2.54% | [3] -29% | [4] 0.5%

CN1CCN(c2ncnc3ccc(Br)cc23)CC1
inactive: [1] 42.3% | [3] 31.2%
active: [2] 37.6% | [4] 33.4%

O=c1[nH]c2ccccc2n1C1CCN(C(c2ccnc3ccccc23)c2nnnn2-c2ccc3c(c2)OCCO3)CC1 (centres undefined)
inactive: [1] 8.29% | [2] 6.76% | [3] -26.3% | [4] 8.7%

COc1cc2c(cc1O)C[C@H]1NCCc3cc4c(c-2c31)OCO4
active: [2] 33.2% | [4] 40.2%
inactive: [1] 32.3% | [3] 22.1%

N#CC(C#N)=NNc1ccc(-n2ccc(C(F)(F)F)n2)cc1
active: [1] 49.1% | [2] 52.6% | [4] 56.3%
inactive: [3] 40.7%

CN(C)c1ccc(/C=C/C=C/c2sc3ccccc3[n+]2C)cc1
inactive: [1] 22.8% | [3] 27.4%
active: [2] 38.5% | [4] 30.4% | [5] 35.2% | [6] 54.1% | [7] 63% | [8] 56.9%

CCC(C)(O)C(=O)OC1C(=O)OC2CC3C(C)=CC(O)C(O)C3(C)C3C4(O)OCC23C1C(C)C4O (centres undefined)
active: [2] 65.8% | [4] 72% | [5] 79.5% | [6] 103% | [7] 92.4% | [8] 87%
inactive: [1] 38.8% | [3] 36.7%

O=c1[nH]c2ccccc2n1C1CCN(C(c2ccccc2)c2nnnn2Cc2ccccc2)CC1 (centres undefined)
active: [1] 64.1%
inactive: [2] 16.8% | [3] -21.5% | [4] 15.1% | [9] 30.7% | [10] 4.07%

CC1=CC2OC3CC4OC(=O)C=CC=CC(=O)OCCC(C)C(O)C(=O)OCC2(CC1O)C4(C)C31CO1 (centres undefined)
active: [1] 98% | [2] 96.8% | [3] 96.8% | [4] 95.6%

Cc1cccc(C)c1-n1nnnc1C(CCc1ccccc1)N1CCC(n2c(=O)[nH]c3ccccc32)CC1 (centres undefined)
active: [2] 49.2% | [4] 51.8%
inactive: [1] 40.6% | [3] 20.7%

CC(C)(C)c1cc(C=C(C#N)C#N)cc(C(C)(C)C)c1O
active: [1] 64.3% | [2] 82.4% | [4] 81% | [5] 80.2% | [6] 102% | [7] 91.4% | [8] 88.2%
inactive: [3] 0.93%

C[C@H]1[C@@H](OS(=O)(=O)O)C[C@@H]2C[C@H]([C@@H](O)c3cc(=O)[nH]c(=O)[nH]3)NC3=NC[C@H]1N32
active: [1] 88.3% | [2] 71% | [3] 58% | [4] 70.5% | [5] 92.3% | [6] 107% | [7] 95.2% | [8] 76.8%

O=c1[nH]c2ccccc2n1C1CCN(C(c2cccc3ccccc23)c2nnnn2Cc2ccccc2)CC1 (centres undefined)
inactive: [1] 13.1% | [2] 8.16% | [3] -24.4% | [4] -4.89% | [6] 18.9% | [7] 28.4% | [8] 9.13%
active: [5] 53.6%

C/C(=N\Nc1ccccc1)c1c(O)[nH]c(=O)[nH]c1=O
inactive: [1] 0.35% | [2] 17.7% | [3] -2.36% | [4] 13.6%

CN1CCN(c2ccc([N+](=O)[O-])c3no[n+]([O-])c23)CC1
active: [1] 98.6% | [2] 96.4% | [3] 93.7% | [4] 96% | [5] 97% | [6] 111% | [7] 98.9% | [8] 97.9%

CC(=O)OC1C(=O)OCC23CCC4(C)OC4C2OC2CC(OC(=O)C=CC=CC(=O)OCCC1C)C3(C)C21CO1 (centres undefined)
active: [1] 98.1% | [2] 96.5% | [3] 96.7% | [4] 96.3% | [5] 96.8% | [6] 110% | [7] 98.6% | [8] 95.3%

CC1CC(C)(O)CC(C(O)CC2CC(=O)NC(=O)C2)C1=O (centres undefined)
active: [1] 96.7% | [2] 95.7% | [3] 89.7% | [4] 94.9% | [5] 96.2% | [6] 110% | [7] 98.5% | [8] 98.1%

CCC(C)(O)C(=O)OC1C(=O)OC2CC3C(C)=CC(=O)C(O)C3(C)C3C4(O)OCC23C1C(C)C4O (centres undefined)
active: [1] 97.1% | [2] 96.7% | [3] 94.3% | [4] 96.4% | [9] 98.7% | [10] 86.9% | [5] 96.1% | [6] 109% | [7] 97.6% | [8] 96.8% | [11] 80.7% | [12] 74.8% | [13] 31.2% | [14] 90.8%
